Assay outcomes from PubChem BioAssay.
NR3A LBD binder = modulators (binders) of human NR3A ligand-binding domain; NR3A LBD differential scanning fluorimetry, Tm shift; 0% = protein alone, 100% = glycine-bound protein; Tm shift relative to glycine control, % at 25 µM; hit rate 2.5% among 340,000;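 active means melting temperature shift of at least 10% of the positive control shift, at one fixed dose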
SKN-1 block = blocks SKN-1 activity in C. elegans | C. elegans VP596 Pgst-4::GFP/RFP ratio, acrylamide-induced, 24 h | inhibition, % at 21.8 µM | hit rate 0.49% among 360,000;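 active means interference check ratio from 0.5 to 1.5 plus GFP to RFP signal ratio inhibition reaching or exceeding a fixed threshold, cut at about 30% in these data, passing the limit was not always enough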
SMARCA2 activ = activators of SMARCA2 function; hit rate 1% among 370,000; AID 652017; MG213 cells, MMTV-luciferase reporter, dexamethasone, overnight; activation, % at 9.1 µM; in the data active means activation above about 7.8%;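 further: 0% = vehicle wells and 100% = reference activator wells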
NadD inh = inhibitors of Staphylococcus aureus NadD; purified NadD enzyme, colorimetric absorbance read-out; hit rate 0.78% among 360,000; inhibition, % at 20 µM; in the data active means inhibition above about 26%
Vif imaging = inhibitors of HIV Vif; hit rate 0.35% among 340,000; HEK293T cells, Vif self-association by quenched fluorescence, imaging, 24 h; inhibition, % at 7.49 µM; in the data active means inhibition above about 50%, passing the limit was not always enough; inconclusive means no clear call, values can overlap the other calls; inactive means below about 31%
esBAF inh = inhibitors of esBAF chromatin remodeling in mouse ES cells | reporter increase, % at 12.5 µM | hit rate 2% among 350,000 | Bmi1-luciferase knock-in reporter, 24 h; 100% = twice the neutral-well signal; in the data active means activation above about 40%; inconclusive means no clear call, values can overlap the other calls;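 further: 0% = median of the plate's neutral control wells and 100% = double that signal; a rise in the Bmi1 reporter signal indicates esBAF inhibition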
esBAF Ring1 qPCR = confirmation of esBAF inhibitors: Ring1 de-repression in mouse ESCs. mouse ESC E14, Ring1 mRNA RT-qPCR fold change. 550 tested, under 10 active. fold change at 33 µM. shares compounds with esBAF inh;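 active means Ring1 gene expression raised more than 2-fold over untreated cells in both replicates at either tested dose; inconclusive means only one replicate above 2-fold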;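 further: Ring1 transcript normalised to actin housekeeping signal by TaqMan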
esBAF Fgf4 qPCR = esBAF inhibition confirmed by Fgf4 repression | shares compounds with esBAF inh | mouse ESC E14, Fgf4 mRNA qPCR fold change; active compounds read low | Fgf4 expression fold change at 33 µM | hit rate 4% among 550 | AID 743177;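 active means Fgf4 expression under 0.8 fold of control in both repeat measurements at one or both tested doses; inconclusive means under 0.8 fold in just a single repeat measurement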;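 further: Fgf4 transcript normalised to actin in duplex TaqMan qPCR; cells exposed to compound for 24 h before lysis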
esBAF Bmi1 qPCR = esBAF inhibition confirmed by Bmi1 de-repression; mouse ESE14 ES cells, Bmi1 mRNA qPCR fold; active compounds read high; AID 743180; 550 tested, under 10 active; fold change at 33 µM; shares compounds with esBAF inh;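 active means Bmi1 expression fold change above 6 at either tested concentration, seen in replicate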;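 further: higher fold means more Bmi1 de-repression and stronger esBAF inhibition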
A549 tox SP = A549 cell cytotoxicity | shares compounds with esBAF inh | plate reader | cell viability change % (negative = cytotoxic), % at 25 µM, hits read low | 550 tested, under 10 active; call rule not given here
HepG2 cytotox SP = kills or reduces viability of HepG2 cells; HepG2 cytotoxicity, plate reader; active compounds read low; activity change, negative = inhibition, % at 25 µM; hit rate 4% among 550; shares compounds with esBAF inh; in the data active means activity change below about -50%
HEK293 cytotox SP = cytotoxicity in HEK293 cells. AID 743190. plate reader. activity change, negative = inhibition, % at 25 µM, hits read low. shares compounds with esBAF inh. hit rate 3% among 550; in the data active means activity change below about -38%, passing the limit was not always enough
Numbers without * were called inactive. Rows were chosen to be rich in hits. Some 5.2% of all compounds tested hit in one or more screens of this group.

How did COc1ccc2cc(C(=O)N(C)CC(=O)Nc3ccccc3Br)ccc2c1 do in these assays?
NR3A LBD binder: 1.2; SKN-1 block: -13.4; SMARCA2 activ: 5.4; NadD inh: -6.3; Vif imaging: -1.7; esBAF inh: 60.2*; esBAF Ring1 qPCR: 1.06; esBAF Fgf4 qPCR: 0.875; esBAF Bmi1 qPCR: 1.58; A549 tox SP: -0.5; HepG2 cytotox SP: -3.2; HEK293 cytotox SP: 22.9

How did O=C(N[C@H]1CC[C@@H](CCn2cc(-c3ccccn3)nn2)O[C@H]1CO)c1ccncc1 do in these assays?
esBAF inh: -3.3

Results for CCc1ccccc1NC(=O)COc1ccc2c(c1)OCO2 ?
NR3A LBD binder: -0.7; SKN-1 block: 6.0; SMARCA2 activ: 0.9; NadD inh: -15.3; Vif imaging: 18.6

What do the screens show for `Clc1ccccc1C=NNc1ccccn1`?
NR3A LBD binder: 2.7; SKN-1 block: -6.1; SMARCA2 activ: 7.0; NadD inh: -1.8; Vif imaging: -9.7; esBAF inh: 98.1*; esBAF Ring1 qPCR: 1.08; esBAF Fgf4 qPCR: 0.897; esBAF Bmi1 qPCR: 1.44; A549 tox SP: -15.1; HepG2 cytotox SP: -13.1; HEK293 cytotox SP: -4.9

Results for COc1ccc(C2c3c(-c4ccccc4O)n[nH]c3C(=O)N2CCc2ccc(OC)c(OC)c2)cc1 (stereo unspecified) ?
NR3A LBD binder: -10.2; SKN-1 block: 5.5; SMARCA2 activ: -3.0; NadD inh: 15.1; Vif imaging: 6.3; esBAF inh: -2.3

Results for CN(C)CCN(C(=O)c1ccc(S(=O)(=O)N(C)c2ccccc2)cc1)c1nc2ccc(Cl)cc2s1 ?
NR3A LBD binder: 0.7; SKN-1 block: 11.6; SMARCA2 activ: 14.4*; NadD inh: -0.7; Vif imaging: 9.0; esBAF inh: 8.9

What do the screens show for `Cc1ccccc1NC(=O)/C=C/c1ccc([N+](=O)[O-])s1`?
NR3A LBD binder: -0.3; SKN-1 block: -5.2; NadD inh: -4.1

Results for C[C@@H]1CN([C@H](C)CO)C(=O)c2cc(-c3ccccc3)cnc2O[C@@H]1CN(C)Cc1cccnc1 ?
esBAF inh: -4.8

What do the screens show for `O=C1OC2(c3ccccc31)c1ccccc1-c1ccccc12`?
NR3A LBD binder: -0.2; SKN-1 block: 12.0; SMARCA2 activ: -4.7; NadD inh: -4.7; Vif imaging: 1.7; esBAF inh: 9.6

Results for O=C(NC1CCCCC1)c1cc(-c2cccc(Cl)c2)on1 ?
NR3A LBD binder: -0.2; SKN-1 block: 9.6; SMARCA2 activ: -0.5; NadD inh: -4.0; Vif imaging: -6.9; esBAF inh: 60.3*; esBAF Ring1 qPCR: 1.23; esBAF Fgf4 qPCR: inconclusive; esBAF Bmi1 qPCR: 1.84; A549 tox SP: -10.5; HepG2 cytotox SP: -7.9; HEK293 cytotox SP: -4.1

Results for c1ccc(Oc2cc(-c3ccccc3)ncn2)cc1 ?
NR3A LBD binder: 1.3; SKN-1 block: 49.7*; SMARCA2 activ: 2.8; NadD inh: 3.2; Vif imaging: -2.8; esBAF inh: 77.2*; esBAF Ring1 qPCR: 1.28; esBAF Fgf4 qPCR: inconclusive; esBAF Bmi1 qPCR: 1.82; A549 tox SP: -4.8; HepG2 cytotox SP: -15.1; HEK293 cytotox SP: -1.9
